Myeloid diff MLP = induction of myeloid progenitor differentiation, primary screen, cell-based, flow cytometry, MLPCN library. ER-HoxA9 myeloid progenitors, lysozyme-GFP differentiation. calls only at 10 µM. 360,000 tested, 1% active. AID 624256, 2012;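 active = normalized GFP-positive differentiation at or above the plate's own cutoff, the solvent-only control mean plus 3 SD; inconclusive = no clear call, values can overlap the other calls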;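 note: cells exposed to compound for four days before flow analysis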
HNF4A DNA FP = change in binding of human HNF4A to DNA, primary screen, biochemical, fluorescence polarization, FITC-DNA; Hepatocyte nuclear factor 4-alpha (Homo sapiens), P41235; 1 h; activity change, % at 10 µM; 360,000 tested, 0.3% active; in the data active = activity change above about 30%, passing the limit was not always enough
Rpn11 block = Rpn11 (PSMD14) deubiquitinase inhibitors, primary screen, biochemical, fluorescence polarization, uHTS; inhibition, % at 20 µM; 26S proteasome non-ATPase regulatory subunit 14 (Homo sapiens), O00487; 360,000 tested, 0.59% active; human 26S proteasome, Ub4-pepOG fluorescence polarization; 20S core pre-blocked with epoxomicin;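 active = inhibition at 20 µM, scaled to each plate's controls, above about 33%, limit read from the data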
Target sequence (O00487 whole entry, looked up): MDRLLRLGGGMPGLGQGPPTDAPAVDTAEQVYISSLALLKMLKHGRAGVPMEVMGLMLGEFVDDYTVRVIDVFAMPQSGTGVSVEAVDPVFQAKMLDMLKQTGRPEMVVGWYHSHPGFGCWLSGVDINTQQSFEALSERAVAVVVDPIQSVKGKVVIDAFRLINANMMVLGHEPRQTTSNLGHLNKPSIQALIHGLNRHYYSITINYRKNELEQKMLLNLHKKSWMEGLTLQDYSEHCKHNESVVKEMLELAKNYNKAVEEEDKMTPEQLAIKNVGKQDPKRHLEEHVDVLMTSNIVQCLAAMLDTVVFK
TPT1 inh = Candida albicans TPT1 enzyme inhibitors, primary screen, biochemical, fluorescence polarization; tRNA 2'-phosphotransferase TPT1 (Candida albicans SC5314); AID 1962, 2009; recombinant caTPT1, FP RNA substrate dephosphorylation; inhibition, % at 5 µM; 300,000 tested, 0.81% active;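 active = inhibition above the mean of all tested compounds plus 3 SD, set per screening campaign, cut at about 24% in these data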
caTPT1 confirm = Candida albicans TPT1 inhibitors, confirmation, biochemical, fluorescence polarization, triplicate. shares compounds with TPT1 inh. recombinant caTPT1, RNase T1 coupled. inhibition, % at 5 µM. 2,400 tested, 74% active. AID 2149, 2009;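 active = inhibition above the primary screen limit, the mean inhibition of all tested compounds plus 3 SD, cut at about 25% in these data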
RNase T1 counter = RNase T1 inhibitors, counter-screen for TPT1 inhibitor project, biochemical, fluorescence polarization; shares compounds with TPT1 inh; 2,400 tested, 83% active; RNase T1 cleavage, 1536-well; inhibition, % at 5 µM;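 active = inhibition above the solvent-only control well mean plus 3 SD, limit set per screening run, cut at about 23% in these data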;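 note: inhibitors block cleavage so intact labeled substrate keeps polarization high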
Target sequence (P00651 whole entry, looked up): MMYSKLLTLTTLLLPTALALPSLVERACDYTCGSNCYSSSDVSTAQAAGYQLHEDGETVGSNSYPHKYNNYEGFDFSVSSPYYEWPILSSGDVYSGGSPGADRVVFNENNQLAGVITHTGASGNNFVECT
Large screens that a line does not name were inactive (follow-up assays come after a bar, where shown). Rows were chosen to be rich in hits. Some 2.1% of all compounds tested hit in one or more screens of this group.

N#C/C(=C\c1ccc(-c2ccc(C(=O)O)cc2)o1)C(=O)Nc1ccc(F)cc1	TPT1 inh 32.6 | caTPT1 confirm 47.7 | RNase T1 counter 61.4
CSc1ccccc1C(=O)C1CCCN(S(=O)(=O)c2c(C)noc2C)C1 (configuration not stated)	none
COc1ccc(N(CC(=O)N/N=C/c2ccc(-c3ccc([N+](=O)[O-])cc3)o2)S(=O)(=O)c2ccc(C)cc2)cc1Cl	TPT1 inh 43.3 | caTPT1 confirm 41.8 | RNase T1 counter 50.8
N#Cc1c(-c2ccc(Cl)cc2)ccn2nc(CCC(=O)O)nc12	none
COC(=O)c1c(C)[nH]c(O)c1C=Nc1ccc(C(C)C)cc1	none
Cc1ccc(C(=O)/C=C/c2ccc3ncccc3c2)cc1	none
COc1ccc2nc(-n3c(C)ccc3C)sc2c1	none
COc1cc([N+](=O)[O-])ccc1N/C=C/C(=O)c1cccs1	TPT1 inh 166.6 (not shown: Rpn11 block) | caTPT1 confirm 143.4 | RNase T1 counter 136.2
CCOc1ccc(NC(=O)c2ccc(NC(=O)CSc3nc4ccccc4c(=O)[nH]3)cc2)cc1	TPT1 inh 52.8 | caTPT1 confirm inactive | RNase T1 counter inactive
CN(CCc1ccccn1)C(=O)CCC1CCCN(C(=O)c2cccc(N(C)C)c2)C1 (configuration not stated)	none
CC(=O)c1c(C)[nH]c(C(=O)OCC(=O)NCc2ccc(Cl)cc2)c1C	none (no result: TPT1 inh)
CC(C)N(C(=O)CO/N=C/c1cccc([N+](=O)[O-])c1)C(C)C	none
CC(=O)NC(CC(=O)O)c1ccccc1 (configuration not stated)	none
CC(=O)c1cc(NC(=O)c2cccc(C(F)(F)F)c2)c(=O)oc1/C=C/N(C)C	TPT1 inh 117.0 (not shown: Rpn11 block) | caTPT1 confirm 121.6 | RNase T1 counter 127.8
CCN(C(=O)c1ccccc1)c1ccc([N+](=O)[O-])cc1	none
NC(=O)c1sc2cc(C(F)(F)F)cnc2c1-c1cccs1	none
O=C1N(Cc2cccc(Cl)c2)C[C@@H]2C[C@@H](c3c[nH]c4ccccc34)N3CCC[C@@]123	Myeloid diff MLP active, HNF4A DNA FP 85, TPT1 inh 26 (not shown: Rpn11 block) | caTPT1 confirm 30 | RNase T1 counter 40
Cc1ccccc1/C=N/n1c(-c2cc(-c3ccccc3)n[nH]2)n[nH]c1=S	none
CCN(CC)c1ccc(/C=C/C(=O)c2ccc(Br)cc2)cc1	TPT1 inh 97 (not shown: Rpn11 block) | caTPT1 confirm 94 | RNase T1 counter 96
Cc1ccn2c(Nc3ccc4c(c3)OCO4)c(-c3ccccn3)nc2c1	none
Cc1ccc(/C=C2/Sc3ccc(C(=O)N4CCN(c5ccccn5)CC4)cc3NC2=O)cc1	TPT1 inh 28 | caTPT1 confirm 49 | RNase T1 counter 61
CCN(CC)c1ccc(/C=C(\C#N)C(=O)NCc2ccccc2)cc1	HNF4A DNA FP 40.6, TPT1 inh 89.3 | caTPT1 confirm 106.7 | RNase T1 counter 113.7
COCCN(CCOC)Cc1c(O)ccc2c1O/C(=C\c1ccc(C)o1)C2=O	TPT1 inh 27.0 | caTPT1 confirm 34.1 | RNase T1 counter 45.6
O=Cc1ccc(OCc2ccccn2)cc1	TPT1 inh 50.6 | caTPT1 confirm inactive | RNase T1 counter inactive
CN(C)c1ccc(/C=C2\SC(=S)N(Nc3ncc(C(F)(F)F)cc3Cl)C2=O)cc1	Myeloid diff MLP active, TPT1 inh 123.0 (not shown: Rpn11 block) | caTPT1 confirm 141.1 | RNase T1 counter 129.5
O=C(COc1ccccc1[N+](=O)[O-])N/N=C/c1ccccn1	none
c1ccc(-n2cnnc2SCc2nc3ccccc3s2)cc1	Myeloid diff MLP active, TPT1 inh 33.0 | caTPT1 confirm 49.2 | RNase T1 counter 60.8
CN1CCC/C1=C/C=C1\SC(=S)NC1=O	TPT1 inh 145.9 (not shown: Rpn11 block) | caTPT1 confirm 153.9 | RNase T1 counter 140.4
CC(=O)N1CCN(c2ccc(NC(=O)c3cc4ccccc4o3)cc2)CC1	none
Nc1c(C(=O)c2ccccc2)sc2nsc(SCCN3CCOCC3)c12	TPT1 inh 58 (not shown: Rpn11 block) | caTPT1 confirm 63 | RNase T1 counter 72
COc1ccccc1NS(=O)(=O)c1cccc(C(=O)N/N=C/c2ccc3c(c2)OCCO3)c1	none
O=C(Nc1ccccc1)NC1CCN(Cc2ccccc2)CC1	TPT1 inh 30.3 | caTPT1 confirm inactive | RNase T1 counter inactive
C=CCN1C(=O)[C@@H]2Cc3c([nH]c4ccccc34)C(c3cc(OC)c(OC)c(OC)c3)N2C1=S (some centres not stated)	Myeloid diff MLP active, TPT1 inh 56.8 (not shown: Rpn11 block) | caTPT1 confirm 47.4 | RNase T1 counter 56.9
COc1ccc(/C=N/Nc2ccc([N+](=O)[O-])cc2S(=O)(=O)N2CCN(C)CC2)cc1	TPT1 inh 71.0 (not shown: Rpn11 block) | caTPT1 confirm 104.9 | RNase T1 counter 118.3
Oc1ccc(/C=N/Nc2nc(-c3cccnc3)nc3ccccc23)c(O)c1	HNF4A DNA FP 35.6, TPT1 inh 45.7 (not shown: Rpn11 block) | caTPT1 confirm 59.3 | RNase T1 counter 68.6
O=C1/C(=C/c2ccco2)CCC1C1CCCC1 (configuration not stated)	none
Cc1cc(C)nc(/N=C(\N)Nc2ccc(OCCC(C)C)cc2)n1	none
COC(=O)[C@@]1(Cc2ccc(F)cc2)[C@H]2c3cc(C(=O)N4CCCC4)n(Cc4ccc(C)o4)c3C[C@H]2CN1C(=O)c1ccccc1	none (no result: Rpn11 block, TPT1 inh)
COc1ccc(NC(=O)CSc2ccc3c4c(cccc24)C(=O)c2ccccc2-3)cc1	Myeloid diff MLP active, TPT1 inh 26 | caTPT1 confirm 28 | RNase T1 counter 41
COc1ccc(C2C(C#N)=C(N)N(c3sc4c(c3C#N)CCCC4)C3=C2C(=O)CC(C)(C)C3)cc1OC (configuration not stated)	TPT1 inh 28.3 | caTPT1 confirm inactive | RNase T1 counter inactive

Bioassay records from PubChem BioAssay.
